Results reported in article PMC4336329 (PLoS ONE, 2015).
Among all 310,000 compounds or so, about 14,000 (4.5%) showed an effect of 50% or more. Effects have a minus sign here. Shown is part of a subset that was picked to be rich in strong results.
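Also: peak tail current of the secondary pulse compared with the same well before compound.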

These compounds were tested against human ether-à-go-go-related gene (hERG) potassium channel (human, UniProt Q12809) (assay: primary screen, population patch clamp on CHO cells stably expressing hERG; higher = less effect of the substance).
Sequence of human ether-à-go-go-related gene (hERG) potassium channel (Q12809 whole entry, looked up): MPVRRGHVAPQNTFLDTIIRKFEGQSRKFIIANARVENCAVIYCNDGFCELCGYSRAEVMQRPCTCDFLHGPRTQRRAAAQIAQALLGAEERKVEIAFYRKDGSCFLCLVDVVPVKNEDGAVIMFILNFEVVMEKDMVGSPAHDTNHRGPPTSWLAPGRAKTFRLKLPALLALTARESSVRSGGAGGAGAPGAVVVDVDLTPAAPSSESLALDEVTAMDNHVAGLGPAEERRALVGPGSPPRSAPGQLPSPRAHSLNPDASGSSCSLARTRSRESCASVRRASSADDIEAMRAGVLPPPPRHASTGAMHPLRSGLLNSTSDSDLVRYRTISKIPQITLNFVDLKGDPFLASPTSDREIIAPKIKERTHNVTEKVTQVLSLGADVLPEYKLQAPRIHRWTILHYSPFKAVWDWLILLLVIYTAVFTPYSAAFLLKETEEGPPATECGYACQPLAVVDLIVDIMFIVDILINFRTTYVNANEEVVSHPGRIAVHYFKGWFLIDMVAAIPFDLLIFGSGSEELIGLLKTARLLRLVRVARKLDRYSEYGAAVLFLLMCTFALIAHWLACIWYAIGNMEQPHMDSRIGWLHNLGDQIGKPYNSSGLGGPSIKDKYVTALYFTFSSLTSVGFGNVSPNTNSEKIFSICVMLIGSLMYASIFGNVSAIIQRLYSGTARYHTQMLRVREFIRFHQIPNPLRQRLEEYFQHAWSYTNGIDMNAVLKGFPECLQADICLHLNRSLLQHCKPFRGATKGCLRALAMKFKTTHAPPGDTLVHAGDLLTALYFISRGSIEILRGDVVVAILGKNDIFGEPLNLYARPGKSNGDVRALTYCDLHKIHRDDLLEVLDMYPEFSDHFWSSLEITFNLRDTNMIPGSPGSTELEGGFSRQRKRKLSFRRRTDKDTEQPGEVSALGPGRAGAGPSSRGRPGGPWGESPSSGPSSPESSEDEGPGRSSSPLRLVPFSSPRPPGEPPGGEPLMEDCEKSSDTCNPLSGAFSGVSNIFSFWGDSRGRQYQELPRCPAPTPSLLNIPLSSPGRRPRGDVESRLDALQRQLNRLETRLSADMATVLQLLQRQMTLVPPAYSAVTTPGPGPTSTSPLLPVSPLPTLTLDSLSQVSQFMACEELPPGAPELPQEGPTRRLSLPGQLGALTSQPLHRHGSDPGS
In the case of `CCn1c(SCC(=O)Nc2ccccc2C)nc2nc3c(cc2c1=O)COC(C)(C)C3`, the “hERG current change (%, negative = inhibition) at 10uM” value is reported as -21.4%.
In the case of `CN(C)CCOCCOc1ccc(Cl)cc1Br.O=C(O)C(=O)O`, the “hERG current change (%, negative = inhibition) at 10uM” value is reported as -42.6%.
For `CC(=O)Nc1ccc2c(COC(=O)CC3Sc4ccccc4NC3=O)cc(=O)oc2c1` (stereo not shown), the “hERG current change (%, negative = inhibition) at 10uM” value was -9.75%.
`COc1ccc(Cc2nnc(NC(=O)Nc3ccc(C)cc3)s2)cc1OC` was tested, and the “hERG current change (%, negative = inhibition) at 10uM” value was 10.2%.
`Cc1ccccc1CN1CCNCC1.Cl` was tested, and the “hERG current change (%, negative = inhibition) at 10uM” value was 14%.
With `C(#Cc1ccccc1)CN1CCOCC1.Cl` the “hERG current change (%, negative = inhibition) at 10uM” value was 22.9%.
In the case of `OCC1(Cc2ccccc2)CCCN(Cc2ccc(-c3ccco3)cc2)C1` (stereo not shown), the “hERG current change (%, negative = inhibition) at 10uM” value is reported as -5.88%.
`CC1C(=O)CC(c2ccc([N+](=O)[O-])cc2)NC1c1ccc([N+](=O)[O-])cc1.Cl` (stereo not shown) was tested, and the “hERG current change (%, negative = inhibition) at 10uM” value was -69.7%.
For `NC(=O)Cn1cc(C(=O)COc2ccccc2)c2ccccc21`, the “hERG current change (%, negative = inhibition) at 10uM” value was -3.45%.
For `Cc1ccc(OCC(=O)NC(C)c2ccccc2)cc1` (stereo not shown), the “hERG current change (%, negative = inhibition) at 10uM” value was -1.19%.
For `CCN(CC)C(=O)CSc1nc(N)c(C#N)c(-c2cccs2)c1C#N`, the “hERG current change (%, negative = inhibition) at 10uM” value was 15.5%.
`O=C(Cn1c(=O)n(CC2CCCO2)c(=O)c2ccccc21)N1CCN(c2ccccc2)CC1` (stereo not shown) was tested, and the “hERG current change (%, negative = inhibition) at 10uM” value was -21.8%.
`COc1ccc(CN2CCCC(C(=O)c3cccc(C(F)(F)F)c3)C2)cc1O` (stereo not shown) was tested, and the “hERG current change (%, negative = inhibition) at 10uM” value was -62.2%.
`O=C(CN1CCN(c2ccc(F)cc2)CC1)Nc1ccccc1Br` was tested, and the “hERG current change (%, negative = inhibition) at 10uM” value was 12.5%.
`C/C(=C\C(=O)c1sccc1Cl)N(C)C` was tested, and the “hERG current change (%, negative = inhibition) at 10uM” value was 0.12%.
For `COC(=O)CCC(=O)OC1(C)C(=O)C2=CN(Cc3ccccc3)C(c3ccc(OC)cc3)=CC2=C(Br)C1=O` (stereo not shown), the “hERG current change (%, negative = inhibition) at 10uM” value was 2.01%.
With `COc1cc(CNCCCN2CCOCC2)c(Br)cc1OC(C)C.Cl` the “hERG current change (%, negative = inhibition) at 10uM” value was 5.58%.
For `CSc1ccc(CN(C)C(C)C(=O)NCc2ccccc2)cc1` (stereo not shown), the “hERG current change (%, negative = inhibition) at 10uM” value was -32.8%.
In the case of `CCOc1ccc(NC(=O)CSc2nc3nc4c(cc3c(=O)n2CC)COC(C)(C)C4)cc1`, the “hERG current change (%, negative = inhibition) at 10uM” value is reported as 0.831%.
`Cc1cccc(NC(=O)CCc2ccc(S(=O)(=O)NC3CCCCC3)cc2)c1` was tested, and the “hERG current change (%, negative = inhibition) at 10uM” value was 14.4%.
`O=c1[nH]c2ccccc2nc1/C=C(\O)c1cccs1` was tested, and the “hERG current change (%, negative = inhibition) at 10uM” value was 19.5%.
With `Cc1nc2c3cc(F)ccc3n(CCN3CCCCC3)c2s1.Cl` the “hERG current change (%, negative = inhibition) at 10uM” value was -69.9%.
With `Cc1nn(C)c(Cl)c1CN1CCCC(CO)(Cc2ccccc2)C1` (stereo not shown) the “hERG current change (%, negative = inhibition) at 10uM” value was -6.66%.
In the case of `CN(C)CCCN(C(=O)c1ccc2c(c1)CCCC2)c1nc2ccc(Cl)cc2s1.Cl`, the “hERG current change (%, negative = inhibition) at 10uM” value is reported as -43.8%.
`O=C(NCCCN1CCOCC1)c1ccc2c(c1)N(Cc1cccc(Cl)c1)C(=O)CS2` was tested, and the “hERG current change (%, negative = inhibition) at 10uM” value was -16.7%.
For `O=C(Nc1ccnn1C1CCN(Cc2cccc(OCCO)c2)CC1)C1CCCC1`, the “hERG current change (%, negative = inhibition) at 10uM” value was -24.8%.
For `CCOC(=O)C1(CC2CC2)CCN(C(=O)c2ocnc2C)CC1`, the “hERG current change (%, negative = inhibition) at 10uM” value was 7.25%.
With `CCCCN(CCCC)CC(O)Cn1c2ccccc2c(=O)c2ccccc21` (stereo not shown) the “hERG current change (%, negative = inhibition) at 10uM” value was -68%.
For `Cc1ccn(CCNC(=O)C2CCC(=O)N(CCc3ccc(Cl)cc3)C2)n1` (stereo not shown), the “hERG current change (%, negative = inhibition) at 10uM” value was -55.3%.
`Cl.OC(COc1c(F)cc(Br)cc1F)CN1CCc2ccccc2C1` (stereo not shown) was tested, and the “hERG current change (%, negative = inhibition) at 10uM” value was -72.2%.
With `Cn1c(=O)c2c(nc(Br)n2CCCc2ccccc2)n(C)c1=O` the “hERG current change (%, negative = inhibition) at 10uM” value was -9.05%.
For `O=C(CN(Cc1ccco1)C(=O)c1ccc(Cl)cc1)Nc1c(Cl)cc(Cl)cc1Cl`, the “hERG current change (%, negative = inhibition) at 10uM” value was 7.76%.
`CCCn1c(SCC(=O)c2[nH]c(C)c(C(C)=O)c2C)n[nH]c1=O` was tested, and the “hERG current change (%, negative = inhibition) at 10uM” value was -1.57%.
`CC(C)(C)c1ccc(OCC(O)CN2CCCC2)cc1.Cl` (stereo not shown) was tested, and the “hERG current change (%, negative = inhibition) at 10uM” value was -35.7%.
In the case of `Cc1cc(C)c2cc(CN(CCO)C(=O)Nc3ccc(Cl)cc3)c(=O)[nH]c2c1`, the “hERG current change (%, negative = inhibition) at 10uM” value is reported as -1.76%.
For `CCN1CCN(Cc2cc(Br)cc(OC)c2O)CC1`, the “hERG current change (%, negative = inhibition) at 10uM” value was -20.4%.
For `Cc1cc(C(=O)COC(=O)c2ccncc2)c(C)n1Cc1ccco1`, the “hERG current change (%, negative = inhibition) at 10uM” value was 13.7%.
With `COc1ccc(OC(C)C(=O)Nc2cccc([N+](=O)[O-])c2)cc1` (stereo not shown) the “hERG current change (%, negative = inhibition) at 10uM” value was -58.8%.
With `COc1ccccc1NC(=S)N(Cc1ccco1)Cc1cc2cc(C)ccc2[nH]c1=O` the “hERG current change (%, negative = inhibition) at 10uM” value was 3.67%.
With `CC(C)(C)NC(=O)NC(=O)CSc1ccc(S(=O)(=O)N2CCCCC2)cn1` the “hERG current change (%, negative = inhibition) at 10uM” value was -13.5%.
With `O=C(COC(=O)C1CCN(c2ccc(C(F)(F)F)cn2)CC1)Nc1ccc(F)cc1[N+](=O)[O-]` the “hERG current change (%, negative = inhibition) at 10uM” value was 13%.
`Cc1ccc(S(=O)(=O)NCCCNS(=O)(=O)c2ccc(C)cc2)cc1` was tested, and the “hERG current change (%, negative = inhibition) at 10uM” value was -17.9%.
`COc1ccccc1CNC1CCN(Cc2ccccc2)CC1` was tested, and the “hERG current change (%, negative = inhibition) at 10uM” value was -3.89%.
